Data on six sequences can be found in PMC11006913.

Changes are numbered by the printed parent chain.

Common to all, as to experiment: PBM; 200 nM protein, PBS
Common to all, as to settings: dsDNA, one strand shown

For assay [1], the target named is HOXB4 (Homo sapiens, UniProt P17483 148-234).
Assay [2] deals with T1, VENTX (Homo sapiens, UniProt O95231 78-163, R121Q).
T1 sequence: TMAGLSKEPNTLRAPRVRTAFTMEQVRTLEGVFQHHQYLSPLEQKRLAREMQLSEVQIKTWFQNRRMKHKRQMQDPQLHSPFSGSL

In assay [3] the target is HOXA4 (Homo sapiens, UniProt Q00056 201-287, W262R).
HOXA4 (Homo sapiens, UniProt Q00056 201-287, W262R), sequence (Q00056 201-287 W262R): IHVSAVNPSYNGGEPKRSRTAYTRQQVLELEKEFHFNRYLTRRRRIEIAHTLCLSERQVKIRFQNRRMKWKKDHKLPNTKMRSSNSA
Assay [4] addresses ALX4 (Homo sapiens, UniProt Q9H161 200-286).
The target of assay [5] is T2, PAX4 (Homo sapiens, UniProt O43316 9-242, R200K).
T2 sequence: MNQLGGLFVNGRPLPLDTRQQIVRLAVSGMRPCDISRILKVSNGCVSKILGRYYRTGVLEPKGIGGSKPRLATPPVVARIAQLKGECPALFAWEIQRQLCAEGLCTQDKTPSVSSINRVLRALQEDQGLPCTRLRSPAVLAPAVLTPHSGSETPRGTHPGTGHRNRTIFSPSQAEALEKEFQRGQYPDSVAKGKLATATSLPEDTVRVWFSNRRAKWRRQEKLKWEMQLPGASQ

Assay [6] deals with PRRX1 (Homo sapiens, UniProt P54821 80-166, F113S).
PRRX1 (Homo sapiens, UniProt P54821 80-166, F113S), sequence (P54821 80-166 F113S): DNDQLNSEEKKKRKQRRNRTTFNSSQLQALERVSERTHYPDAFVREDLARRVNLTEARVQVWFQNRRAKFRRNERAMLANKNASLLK
The target of assay [7] is T3, VENTX (Homo sapiens, UniProt O95231 78-163, Y115F).
T3 sequence: T1 sequence with Y38F, Q44R

Assay [8] concerns the target HOXA2 (Homo sapiens, UniProt O43364 129-215, R185T).
Assay [9] deals with HOXA4 (Homo sapiens, UniProt Q00056 201-287, R217L).
HOXA4 (Homo sapiens, UniProt Q00056 201-287, R217L), sequence (Q00056 201-287 R217L): as the sequence (Q00056 201-287 W262R) above, with R17L, R62W counted along it
Assay [10] addresses HOXB4 (Homo sapiens, UniProt P17483 148-234, V174I).
Assay [11] deals with T4, PAX4 (Homo sapiens, UniProt O43316 9-242, R200Q).
T4 sequence: T2 sequence with K192Q

Assay [12] has as its target T5, PAX4 (Homo sapiens, UniProt O43316 9-242, F177V).
T5 sequence: T2 sequence with F169V, K192R

The target in assay [13] is HOXA4 (Homo sapiens, UniProt Q00056 201-287).
HOXA4 (Homo sapiens, UniProt Q00056 201-287), sequence (Q00056 201-287): as the sequence (Q00056 201-287 W262R) above, with R62W counted along it
In assay [14] the target is MSX2 (Homo sapiens, UniProt P35548 130-214).
MSX2 (Homo sapiens, UniProt P35548 130-214), sequence (P35548 130-214): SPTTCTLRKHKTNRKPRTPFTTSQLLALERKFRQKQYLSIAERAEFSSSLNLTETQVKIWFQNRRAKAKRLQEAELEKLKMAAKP
The target in assay [15] is T6, PAX4 (Homo sapiens, UniProt O43316 9-242, F177Y).
T6 sequence: T2 sequence with F169Y, K192R

The target of assay [16] is MSX2 (Homo sapiens, UniProt P35548 130-214, F161Y).
MSX2 (Homo sapiens, UniProt P35548 130-214, F161Y), sequence (P35548 130-214 F161Y): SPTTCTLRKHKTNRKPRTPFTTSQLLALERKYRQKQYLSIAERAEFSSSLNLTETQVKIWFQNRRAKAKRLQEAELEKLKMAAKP
Assay [17] addresses VAX1 (Homo sapiens, UniProt Q5SQQ9 86-172, T142I).
Assay [18] has as its target HOXA4 (Homo sapiens, UniProt Q00056 201-287, W262F).
The target of assay [19] is PRRX1 (Homo sapiens, UniProt P54821 80-166).
PRRX1 (Homo sapiens, UniProt P54821 80-166), sequence (P54821 80-166): as the sequence (P54821 80-166 F113S) above, with S34F counted along it
The target in assay [20] is VAX1 (Homo sapiens, UniProt Q5SQQ9 86-172, K157R).
VAX1 (Homo sapiens, UniProt Q5SQQ9 86-172, K157R), sequence (Q5SQQ9 86-172 K157R): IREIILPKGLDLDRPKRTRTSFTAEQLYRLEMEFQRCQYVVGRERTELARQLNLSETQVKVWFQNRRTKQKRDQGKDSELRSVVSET

ALX4, sequence (Q9H161 200-286): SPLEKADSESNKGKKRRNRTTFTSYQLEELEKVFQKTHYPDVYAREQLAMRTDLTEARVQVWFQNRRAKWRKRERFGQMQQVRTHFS
HOXA2, sequence (O43364 129-215 R185T): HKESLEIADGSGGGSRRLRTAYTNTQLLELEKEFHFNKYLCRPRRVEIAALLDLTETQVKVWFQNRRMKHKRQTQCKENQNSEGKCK
HOXB4 (Homo sapiens, UniProt P17483 148-234), sequence (P17483 148-234): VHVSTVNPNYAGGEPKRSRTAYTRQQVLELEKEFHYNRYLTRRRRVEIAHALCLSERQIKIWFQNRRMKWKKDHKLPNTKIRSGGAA
HOXA4 (Homo sapiens, UniProt Q00056 201-287, W262F), sequence (Q00056 201-287 W262F): as the sequence (Q00056 201-287 W262R) above, with R62F counted along it
HOXB4 (Homo sapiens, UniProt P17483 148-234, V174I), sequence (P17483 148-234 V174I): as the sequence (P17483 148-234) above, with V27I counted along it
VAX1 (Homo sapiens, UniProt Q5SQQ9 86-172, T142I), sequence (Q5SQQ9 86-172 T142I): as the sequence (Q5SQQ9 86-172 K157R) above, with T57I, R72K counted along it

Consider CTAATTGA, for which the binding signal was 13.3 upbm affinity estimate (log intensity, higher = more binding, comparable within an allelic series) in assay [1]; 12.1 upbm affinity estimate (log intensity, higher = more binding, comparable within an allelic series) in [2]; 10.5 upbm affinity estimate (log intensity, higher = more binding, comparable within an allelic series) in [3]; 14.1 upbm affinity estimate (log intensity, higher = more binding, comparable within an allelic series) in assay [4]; 11.5 upbm affinity estimate (log intensity, higher = more binding, comparable within an allelic series) in [5]; 11.1 upbm affinity estimate (log intensity, higher = more binding, comparable within an allelic series) in assay [6]. Further, the binding signal in assay [7] was 11.7 upbm affinity estimate (log intensity, higher = more binding, comparable within an allelic series); in assay [8], 13.3 upbm affinity estimate (log intensity, higher = more binding, comparable within an allelic series); in [9] it was 12 upbm affinity estimate (log intensity, higher = more binding, comparable within an allelic series); in assay [10], 14 upbm affinity estimate (log intensity, higher = more binding, comparable within an allelic series); in assay [11] it was 11.8 upbm affinity estimate (log intensity, higher = more binding, comparable within an allelic series); in assay [12] it was 10.4 upbm affinity estimate (log intensity, higher = more binding, comparable within an allelic series). Besides, the binding signal was 13.9 upbm affinity estimate (log intensity, higher = more binding, comparable within an allelic series) in assay [13]; 13.9 upbm affinity estimate (log intensity, higher = more binding, comparable within an allelic series) in [14]; 10.8 upbm affinity estimate (log intensity, higher = more binding, comparable within an allelic series) in [15]; 13.5 upbm affinity estimate (log intensity, higher = more binding, comparable within an allelic series) in assay [16]; 13.2 upbm affinity estimate (log intensity, higher = more binding, comparable within an allelic series) in assay [17]; 11.4 upbm affinity estimate (log intensity, higher = more binding, comparable within an allelic series) in assay [18]. The binding signal was 13.5 upbm affinity estimate (log intensity, higher = more binding, comparable within an allelic series) in [19] and 13.4 upbm affinity estimate (log intensity, higher = more binding, comparable within an allelic series) in assay [20].
As to CAATTATG, the binding signal in [1] was 13 upbm affinity estimate (log intensity, higher = more binding, comparable within an allelic series); in assay [4], 13.8 upbm affinity estimate (log intensity, higher = more binding, comparable within an allelic series); in assay [6], 11.3 upbm affinity estimate (log intensity, higher = more binding, comparable within an allelic series); in assay [8], 12.5 upbm affinity estimate (log intensity, higher = more binding, comparable within an allelic series); in assay [10] it was 13.6 upbm affinity estimate (log intensity, higher = more binding, comparable within an allelic series); in assay [14], 13.9 upbm affinity estimate (log intensity, higher = more binding, comparable within an allelic series). Moreover, the binding signal in assay [16] was 13.5 upbm affinity estimate (log intensity, higher = more binding, comparable within an allelic series); in [19], 13.5 upbm affinity estimate (log intensity, higher = more binding, comparable within an allelic series).
Regarding CCCCGGCG, the binding signal in assay [3] is 9.68 upbm affinity estimate (log intensity, higher = more binding, comparable within an allelic series); in [9], 9.73 upbm affinity estimate (log intensity, higher = more binding, comparable within an allelic series); in assay [13] it was 9.89 upbm affinity estimate (log intensity, higher = more binding, comparable within an allelic series); in [18], 9.94 upbm affinity estimate (log intensity, higher = more binding, comparable within an allelic series).
With CCAATTAA, the binding signal in [1] is 13 upbm affinity estimate (log intensity, higher = more binding, comparable within an allelic series); in assay [2], 12.2 upbm affinity estimate (log intensity, higher = more binding, comparable within an allelic series); in [3], 10.6 upbm affinity estimate (log intensity, higher = more binding, comparable within an allelic series); in assay [4], 14.3 upbm affinity estimate (log intensity, higher = more binding, comparable within an allelic series); in [5] it was 11.8 upbm affinity estimate (log intensity, higher = more binding, comparable within an allelic series); in assay [6], 11.6 upbm affinity estimate (log intensity, higher = more binding, comparable within an allelic series). The binding signal in [7] was 11.8 upbm affinity estimate (log intensity, higher = more binding, comparable within an allelic series); in assay [8] it was 12.9 upbm affinity estimate (log intensity, higher = more binding, comparable within an allelic series); in [9], 12 upbm affinity estimate (log intensity, higher = more binding, comparable within an allelic series); in assay [10], 13.7 upbm affinity estimate (log intensity, higher = more binding, comparable within an allelic series); in [11], 12.4 upbm affinity estimate (log intensity, higher = more binding, comparable within an allelic series); in [12] it was 10.6 upbm affinity estimate (log intensity, higher = more binding, comparable within an allelic series). Besides, the binding signal is 13.6 upbm affinity estimate (log intensity, higher = more binding, comparable within an allelic series) in assay [13]; 14.2 upbm affinity estimate (log intensity, higher = more binding, comparable within an allelic series) in [14]; 11.1 upbm affinity estimate (log intensity, higher = more binding, comparable within an allelic series) in assay [15]; 13.8 upbm affinity estimate (log intensity, higher = more binding, comparable within an allelic series) in assay [16]; 12.7 upbm affinity estimate (log intensity, higher = more binding, comparable within an allelic series) in assay [17]; 11.3 upbm affinity estimate (log intensity, higher = more binding, comparable within an allelic series) in assay [18]. Moreover, the binding signal in assay [19] was 13.6 upbm affinity estimate (log intensity, higher = more binding, comparable within an allelic series); in assay [20] it was 13 upbm affinity estimate (log intensity, higher = more binding, comparable within an allelic series).
For the sequence ACTAATTG, the binding signal in assay [1] is 13.1 upbm affinity estimate (log intensity, higher = more binding, comparable within an allelic series); in assay [2], 12.3 upbm affinity estimate (log intensity, higher = more binding, comparable within an allelic series); in assay [3], 10.5 upbm affinity estimate (log intensity, higher = more binding, comparable within an allelic series); in assay [4] it was 13.9 upbm affinity estimate (log intensity, higher = more binding, comparable within an allelic series); in assay [5] it was 11.5 upbm affinity estimate (log intensity, higher = more binding, comparable within an allelic series); in assay [6], 11.2 upbm affinity estimate (log intensity, higher = more binding, comparable within an allelic series). Further, the binding signal in assay [7] was 11.9 upbm affinity estimate (log intensity, higher = more binding, comparable within an allelic series); in assay [8], 13.2 upbm affinity estimate (log intensity, higher = more binding, comparable within an allelic series); in assay [9], 11.8 upbm affinity estimate (log intensity, higher = more binding, comparable within an allelic series); in assay [10], 13.8 upbm affinity estimate (log intensity, higher = more binding, comparable within an allelic series); in assay [11] it was 12 upbm affinity estimate (log intensity, higher = more binding, comparable within an allelic series); in assay [12], 10.3 upbm affinity estimate (log intensity, higher = more binding, comparable within an allelic series). Besides, the binding signal in [13] is 13.7 upbm affinity estimate (log intensity, higher = more binding, comparable within an allelic series); in assay [14], 14 upbm affinity estimate (log intensity, higher = more binding, comparable within an allelic series); in assay [15], 10.7 upbm affinity estimate (log intensity, higher = more binding, comparable within an allelic series); in [16], 13.7 upbm affinity estimate (log intensity, higher = more binding, comparable within an allelic series); in assay [17], 13 upbm affinity estimate (log intensity, higher = more binding, comparable within an allelic series); in assay [18], 11.4 upbm affinity estimate (log intensity, higher = more binding, comparable within an allelic series). Besides, the binding signal is 13.3 upbm affinity estimate (log intensity, higher = more binding, comparable within an allelic series) in assay [19] and 13.3 upbm affinity estimate (log intensity, higher = more binding, comparable within an allelic series) in assay [20].
On to AATTAACA, for which the binding signal was 13 upbm affinity estimate (log intensity, higher = more binding, comparable within an allelic series) in [1]; 11.9 upbm affinity estimate (log intensity, higher = more binding, comparable within an allelic series) in assay [2]; 10.8 upbm affinity estimate (log intensity, higher = more binding, comparable within an allelic series) in assay [3]; 13.9 upbm affinity estimate (log intensity, higher = more binding, comparable within an allelic series) in assay [4]; 11.8 upbm affinity estimate (log intensity, higher = more binding, comparable within an allelic series) in [5]; 11.2 upbm affinity estimate (log intensity, higher = more binding, comparable within an allelic series) in assay [6]. Also, the binding signal in [7] was 11.7 upbm affinity estimate (log intensity, higher = more binding, comparable within an allelic series); in [8] it was 12.6 upbm affinity estimate (log intensity, higher = more binding, comparable within an allelic series); in [9], 12.1 upbm affinity estimate (log intensity, higher = more binding, comparable within an allelic series); in [10] it was 13.8 upbm affinity estimate (log intensity, higher = more binding, comparable within an allelic series); in assay [11], 12.2 upbm affinity estimate (log intensity, higher = more binding, comparable within an allelic series); in assay [12], 10.8 upbm affinity estimate (log intensity, higher = more binding, comparable within an allelic series). The binding signal in [13] is 13.7 upbm affinity estimate (log intensity, higher = more binding, comparable within an allelic series); in assay [14], 13.6 upbm affinity estimate (log intensity, higher = more binding, comparable within an allelic series); in assay [15], 11.2 upbm affinity estimate (log intensity, higher = more binding, comparable within an allelic series); in [16], 13.2 upbm affinity estimate (log intensity, higher = more binding, comparable within an allelic series); in assay [17], 12.6 upbm affinity estimate (log intensity, higher = more binding, comparable within an allelic series); in assay [18], 11.7 upbm affinity estimate (log intensity, higher = more binding, comparable within an allelic series). Besides, the binding signal is 13.3 upbm affinity estimate (log intensity, higher = more binding, comparable within an allelic series) in [19] and 12.8 upbm affinity estimate (log intensity, higher = more binding, comparable within an allelic series) in assay [20].
